Inconclusive results are not listed. Values without a mark were called inactive. Calls follow the shape of the dose curve; as a rule, active = well fitted cell-killing curve with a large enough effect; inconclusive = small, poorly fitted or top-dose-only effect; inactive = no such curve, though single readings can be large or run the other way.
experiment: qHTS of pediatric cancer cell lines to identify multiple opportunities for drug repurposing: Primary screen for NB-EBc1 cells (AID 1347095); conditions: NB-EBc1 neuroblastoma viability, CellTiter-Glo luminescence, 48 h; series mostly up to 46 µM; activity change, negative = cytotoxic: at the top concentration;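 also: plate controls were DMSO neutral control for no effect and bortezomib for full effect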
How it was run: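 ATP-based luminescence (CellTiter-Glo) quantifies viability after a 48-hour exposure. Compounds are dosed across 8 or 11 final concentrations; DMSO and 2.3 µM bortezomib serve as controls.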

SMILES | activity change, negative = cytotoxic
CC(=O)NC(Cc1ccccc1)C(=O)O (stereo not drawn) | 6.65%
CS(=O)(=O)c1ccc([C@@H](O)[C@@H](CF)NC(=O)C(Cl)Cl)cc1 | 49.4%
Nc1nc2c(ncn2CCC(CO)CO)c(=O)[nH]1 | -0.478%
Cc1cccc(Nc2cc(Cl)nc(SCC(=O)O)n2)c1C | 27.4%
CC(C)(C)NCC(O)COc1ccc(NC(=O)NC2CCCCC2)cc1 (stereo not drawn) | 14.1%
O=C1NS(=O)(=O)c2ccccc21 | 18.1%
O=C(O)c1ccccn1 | 7.24%
CC(C)(O)c1ccccc1CC[C@@H](SCC1(CC(=O)O)CC1)c1cccc(/C=C/c2ccc3ccc(Cl)cc3n2)c1 | 21.2%
COc1ccccc1O | 19.2% [at 92.7 µM]
N[C@@H](CSSC[C@H](N)C(=O)O)C(=O)O | -0.714% [at 0.597 µM]
CCCCCCCCCCCCOS(=O)(=O)O | 18.8%
C[C@@H]1CN(c2c(F)c(F)c3c(=O)c(C(=O)O)cn(C4CC4)c3c2F)C[C@H](C)N1 | 72.6% [at 16.1 µM]
O=C1O[C@H](CO)[C@@H](O)[C@H](O)[C@H]1O | 19.6%
CC(=O)Nc1ccc(/C=N/NC(N)=S)cc1 | 17.2%
O=C(O)CC(O)C(=O)O (stereo not drawn) | 23%
C[C@@H]1CC[C@@]2(OC1)O[C@H]1C[C@H]3[C@@H]4CC[C@H]5C[C@@H](O)CC[C@]5(C)[C@H]4CC(=O)[C@]3(C)[C@H]1[C@@H]2C | 21.8% [at 4.84 µM]
N[C@H]1C(O)O[C@H](CO)[C@@H](O)[C@@H]1O (stereo partly drawn) | 5.3%

SMILES | activity change, negative = cytotoxic
C[C@H](N)[C@H](O)c1cccc(O)c1 | 9.41%
CCCCN1CCCC[C@H]1C(=O)Nc1c(C)cccc1C | -2.11%
CN(N=O)C(=O)N[C@@H]1[C@@H](O)[C@H](O)[C@@H](CO)O[C@@H]1O | 3.04%
CN(C)CCCO[C@@H]1[C@H]2OC(C)(C)O[C@H]2O[C@@H]1C(O)CO (stereo partly drawn) | 19.7%
O=c1cc[nH]c(=S)[nH]1 | 6.3%
Nc1ccc(S(=O)(=O)Nc2ccccc2)cc1 | 32.4%
O=c1cc(CO)occ1O | 19.4%
COc1cc(C)c(Cc2cnc(N)nc2N)cc1OC | 3.77%
CC(C)(C)C(=O)C(Oc1ccc(Cl)cc1)n1ccnc1 (stereo not drawn) | 3.57%
COc1cc2[nH]c(=O)[nH]c(=O)c2cc1OC | 31.2%
COc1ccc(S(=O)(=O)Nc2nnc(CC(C)C)s2)cc1 | 33.7%
CCC(=O)Nc1ccc(O)cc1 | 12.3%
CC1(C)[C@@H]2CC[C@@]1(C)C(=O)C2 | 25%
CN1CCOC(c2ccccc2)c2ccccc2C1 (stereo not drawn) | 10.1%
CCN(CC)C(=O)Nc1ccc(OCC(O)CNC(C)(C)C)c(C(C)=O)c1 (stereo not drawn) | 13.6%
CCCCOc1cc(C(=O)OCCN(CC)CC)ccc1N | 4.63%

— PubChem BioAssay (NCATS)
